Test system: Plasmodium falciparum
Experiment: GSK_TCMDC: Inhibition of Plasmodium falciparum 3D7 in whole red blood cells, using parasite LDH activity as an index of growth. Test compounds present at 2uM
Assay type: functional

| Compound | Inhibition [%] |
| --- | --- |
| CCOc1cc[nH]c(=O)n1 | 97 |
| Cc1cc(C(=O)Nc2ccc3c(c2)CCN3C2CCN(Cc3csc4ccccc34)C2)no1 (stereo not drawn) | 96 |
| CCC(=O)Oc1ccc(NC(=O)c2cccc(OC)c2)cc1 | 98 |
| COc1cccc(-c2csc(C(=O)NC3CCCCN(Cc4ccc(C(C)(C)C)cc4)C3)c2)c1.O=C(O)C(F)(F)F (stereo not drawn) | 97 |
| O=C(c1ccc(-c2cccc(-c3nc4cc(C(F)(F)F)ccc4[nH]3)c2)cc1)N1CCCCC1CN1CCC(O)C1 (stereo not drawn) | 100 |
| O=C(NCCCN1CCOCC1)c1cccc(Nc2nccc(Nc3ccc(Oc4ccccc4)cc3)n2)c1 | 98 |
| Cc1nc(O)c2c(ccc3ccc(CNc4ccc(C(=O)N[C@@H](CCC(=O)O)C(=O)O)c(F)c4)cc32)n1 | 96 |
| O=C(Nc1nc2cc(S(=O)(=O)NCCc3ccc(F)cc3)ccc2n1CCCn1ccnc1)c1ccc(Cl)cc1.O=C(O)C(F)(F)F | 100 |
| CC(C)n1ncc2c(C(=O)N3CCCc4ccccc43)cc(-c3ccccc3)nc21 | 100 |
| CCOc1cc2ncnc(Nc3ccc(OCc4ccccc4F)c(Cl)c3)c2cc1OCC.Cl | 100 |
| CCOC(=O)c1cccc(NC(=O)Nc2cccc(-c3ncc(OCCCN)c4c3nc(-c3nonc3N)n4CC)c2)c1.O=C(O)C(F)(F)F | 100 |
| CCOc1cccc(C2c3c(oc4ccccc4c3=O)C(=O)N2CCN(CC)CC)c1 (stereo not drawn) | 100 |
| O=[N+]([O-])c1ccc2nc(Nc3cccc(C(F)(F)F)c3)c(Nc3cccc(C(F)(F)F)c3)nc2c1 | 100 |

— ChEMBL document CHEMBL1157539, “Thousands of chemical starting points for antimalarial lead identification” (Nature, 2010)
